Where a name gives a salt, the structure may show the parent alone.
Key:
[1] = test system: E18 rat cortical neuron-glia co-culture; assay: fiber score / MBP score (myelination specific beyond OL differentiation) (ratio); higher = more myelination-specific MBP alignment; conditions: treatment time: 8 days (DIV5-DIV13)
Outline: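 Papain-dissociated primary E18 rat cortical co-cultures, plated at 20,000 cells/well on poly-d-lysine/laminin 96-well plates, were exposed to library compounds at 1 or 5 µM in myelination medium between DIV5 and DIV13. Following fixation in 4 % paraformaldehyde, cultures were stained for MBP, Olig2 and DAPI, and four 10X fields per well were analysed in duplicate wells. Values are the ratio of fiber score (continuous MBP fiber length per Olig2+ nucleus) to MBP score (thresholded MBP area × intensity per Olig2+ nucleus).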

[2] = test system: E18 rat cortical neuron-glia co-culture; assay: myelination (MBP fiber length per Olig2+ nucleus), % of 1 µM DAPT response (DMSO = 0) (% of DAPT); higher = more myelination, active = 50 or more; conditions: treatment time: 8 days (DIV5-DIV13)
Outline: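 Myelination, expressed as continuous straight MBP fiber length per Olig2+ nucleus, was normalised to 0.1 % DMSO as 0 and a 1 µM positive control as 100. The cultures were primary E18 rat cortical co-cultures dissociated with papain and plated at 20,000 cells/well on poly-d-lysine/laminin-coated 96-well plates. They received library compounds at 1 or 5 µM in myelination medium between DIV5 and DIV13. Analysis covered four 10X fields per well in duplicate wells after 4 % paraformaldehyde fixation and immunostaining for MBP and Olig2 with DAPI.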

SMILES | fiber score / MBP score ([1]; 1 µM) | fiber score / MBP score ([1]; 5 µM) | myelination ([2]; 1 µM) | myelination ([2]; 5 µM)
COc1cccc(C2(O)CCCCC2CN(C)C)c1 (stereo not given) [Tramadol] | 0.793 | 0.749 | -12.4 (inactive) | -7.33 (inactive)
C[C@]12CC[C@H](O)CC1=CC[C@@H]1[C@@H]2CC[C@@]2(C)[C@H]1CC[C@]2(C)O [Methandriol] | 0.712 | 0.961 | -15.9 (inactive) | -4.34 (inactive)
FC(F)(F)c1cccc(N2CCNCC2)c1 [1-(3-trifluoromethylphenyl)piperazine hydrochloride (TFMPP)] | 0.633 | 0.613 | -32.2 (inactive) | -32.7 (inactive)
CC(O)(CS(=O)(=O)c1ccc(F)cc1)C(=O)Nc1ccc(C#N)c(C(F)(F)F)c1 (stereo not given) [Bicalutamide] | 0.676 | 0.996 | -28 (inactive) | -2.06 (inactive)
CCN(CC)CCOC(=O)C(O)(c1ccccc1)c1ccccc1 [Benactyzine] | 1.18 | 1.2 | 1.93 (inactive) | 0.796 (inactive)
O=c1c2ccccc2[se]n1-c1ccccc1 [Ebselen] | 2.01 |  | 8.33 (inactive) | 
COc1ccc2c(c1)[C@]13CCCC[C@@H]1[C@H](C2)N(C)CC3 [Dextromethorphan] | 1.19 | 0.893 | 5.05 (inactive) | 1.54 (inactive)
CN1C(=O)CN=C(c2ccccc2)c2cc([N+](=O)[O-])ccc21 [Nimetazepam] | 0.743 | 0.878 | -11 (inactive) | -8.49 (inactive)
Oc1cc(Cl)ccc1Oc1ccc(Cl)cc1Cl [Triclosan] | 1.18 |  | 26.5 (inactive) | 
CNC1CC(c2ccc(Cl)c(Cl)c2)c2ccccc21 (stereo not given) [Indatraline] | 0.417 |  | -58 (inactive) | 
CC(C)(O)[C@@H]1[C@H]2OC(=O)[C@@H]1[C@]1(O)C[C@H]3O[C@]34C(=O)O[C@H]2[C@]14C [Picrotin] | 0.632 | 0.797 | -12.7 (inactive) | -5.47 (inactive)
CN1[C@@H]2C[C@@H](OC(=O)[C@H](CO)c3ccccc3)C[C@H]1[C@@H]1O[C@@H]12 [Scopolamine hydrobromide] | 0.649 | 0.821 | -49.5 (inactive) | -31.2 (inactive)
COc1cc([C@@H]2c3cc4c(cc3[C@H](O)[C@H]3COC(=O)[C@H]23)OCO4)cc(OC)c1OC [Podophyllotoxin] | 0.393 | 0.31 | -13.9 (inactive) | -15.8 (inactive)
C[C@]12CCC(=O)C[C@@H]1CC[C@@H]1[C@@H]2CC[C@@]2(C)[C@H]1CC[C@]2(C)O [Mestanolone] | 0.746 | 0.854 | -21.8 (inactive) | -14.6 (inactive)
COc1ccc2[nH]cc(C3=CCNCC3)c2c1 | 0.706 | 0.448 | -14.7 (inactive) | -24.2 (inactive)
COc1cc(N)c(Cl)cc1C(=O)NC1CN2CCC1CC2 (stereo not given) [Zacopride] | 0.703 | 0.884 | -11.9 (inactive) | -0.361 (inactive)
CCOC(=O)C1(c2ccccc2)CCN(CCC(C#N)(c2ccccc2)c2ccccc2)CC1 [Diphenoxylate] | 0.738 | 0.867 | -12.3 (inactive) | 11.5 (inactive)
CCCCC/C=C\C/C=C\C/C=C\C/C=C\CCCC(=O)Nc1ccc(O)cc1 | 0.943 | 0.96 | -0.524 (inactive) | -30.5 (inactive)
c1ccc(Cn2ccnc2)cc1 [1-Benzylimidazole] | 0.664 | 0.942 | -11.8 (inactive) | -0.886 (inactive)
CN1C(=O)CN=C(c2ccccc2)c2cc(Cl)ccc21 [Diazepam] | 0.832 | 0.879 | -8.32 (inactive) | -9.05 (inactive)
CN1CC[C@]23c4c5ccc(O)c4O[C@H]2c2[nH]c4ccccc4c2C[C@@]3(O)[C@H]1C5 [Oxymorphindole] | 0.883 |  | 97 | 
C[C@]12Cc3c[nH]nc3C[C@@H]1CC[C@@H]1[C@@H]2CC[C@@]2(C)[C@H]1CC[C@]2(C)O [Stanozolol] | 0.697 |  | -13.6 (inactive) | 
CN1[C@@H]2CC[C@H]1C[C@@H](OC(=O)[C@H](CO)c1ccccc1)C2 [Hyoscyamine] | 0.631 | 0.692 | -15.1 (inactive) | -12.5 (inactive)
O=C1CN=C(c2ccccc2)c2cc([N+](=O)[O-])ccc2N1 [Nitrazepam] | 0.887 | 0.996 | -6.44 (inactive) | 0.525 (inactive)
C[C@]12CCC(=O)C=C1CC[C@@H]1[C@@H]2CC[C@@]2(C)[C@H]1CC[C@]2(C)O [Methyltestosterone] | 0.609 | 0.755 | -24.8 (inactive) | -17.2 (inactive)
